According to article PMC12864922, “TDP-43 directly inhibits mRNA accumulation in neurites through modulation of mRNA stability”:
Whole data set: some 9,900 sequences, median “r (bound/input frequency ratio)” near 0.7, cut for the highest 2% near 6.5. For the sample, the highest values were picked, then their nearest neighbours and some sequences at random.

B1: ENSMUSG00000031028.589|Tub (ssRNA)
RNA: GGGAGUUCUACAGUCCGACGAUCGCUUCGAUAUCCGCAUGCUAUUUCUUUCAGUUUAUGGCCACCUGCCCAAAUUGACUUCCAGCUUACAAUCUUCUGUCAUUUCAAGAUCGUAAGAAGUACUGGGAUGGGUUUGAGUUUUCAGCACAGAGGCGAGUUGAUCUAGGAGCAUACAACUGUACUGAGCAGCUAGAGCAUUUGAGCAACCCAUGUAAUCUUUGUGUUUCCCUCCCUGUAAGAAGGCCUGUCAGAGCUUGCUGUAGGAGUUAGGGUAAAUGAAAGUUAGUCCUGGCUCUCAUCACCACUCUUGCGGUCGCACUAGUGUGGAAUUCUCGGGUGUCAAGG
B2: ENSMUSG00000004113.44|Cacna1b (ssRNA)
RNA: GGGAGUUCUACAGUCCGACGAUCGCUUCGAUAUCCGCAUGCUAUCCGCCGUGUACCCAAUGGCUAUCACUGCACUUUGGGACUCAGCACUGGCGUCCGGGCGCGGCACAGCUACCACCACCCCGAUCAGGACCACUGGUGCUAGCUGCACCACGACCACCCAUGUACCAGCUCCAUGGGUGAGGGUUCCAGUUGAUGAGUUUUAUCAUCCGCUCUGGGCUGUGGGGUCACAGCCCUGGGAGGAGGGCCCUCACAUCUCGGCCUCUGUGGUGGAGGCUCCUGCUUCCCUCCCUCCCUCCCUUUUCUCUUGCGGUCGCACUAGUGUGGAAUUCUCGGGUGUCAAGG
B3: ENSMUSG00000031028.188|Tub (ssRNA)
RNA: GGGAGUUCUACAGUCCGACGAUCGCUUCGAUAUCCGCAUGCUAUUAAUGGCAGAGUUGAGAACCUCAAAUUCUUUUGUUCCUACUGUUGCCCAGAAACUAGACUCUCUGACCUGCUAGGGUCUAUUCUGCAUGUCCUUUCUCUUCCCAGUUCCAGAGAUGAAACCCCUCCGAGUUAAUGUAUAAGGUUGGAAACCUUUCAGUAGGGAAUCAGGCAGUUCCCUGUUGAAAGUUGUCUGAGUUUUUGCACACCAUUCUGAUCUGAUGUGGCCUGUGCCUGGCUCCUCUAUGAGGACUUCGAGCUGCUCUUGCGGUCGCACUAGUGUGGAAUUCUCGGGUGUCAAGG
B4: ENSMUSG00000029028.242|Lrrc47 (ssRNA)
RNA: GGGAGUUCUACAGUCCGACGAUCGCUUCGAUAUCCGCAUGCUAGUCAGAACUAGUGAAGCUCCAGGCUCCUCGUGGCAGACCCUGGACAACGCUGGUAGCUGUUCUCCAUGAGACACGGCUGCUCACAGGUCCCUUUGAGUGGCUGUGGCAAGUACUCACCUACUAAGUGUUUAGGGUGGAGCUAUCCUGUGCUCACCCUGUCUCCCCCCAGUUCCUGCUGUUCCCUCCAGCCCAGCCCAGCCCAGGUGUGAGAUUCAUUGAGAUUUUUGAAACUGUUUUUACAGAUUCAAGCAGAACGCCUCCUCUUGCGGUCGCACUAGUGUGGAAUUCUCGGGUGUCAAGG
B5: ENSMUSG00000058297.76|Spock2 (ssRNA)
RNA: GGGAGUUCUACAGUCCGACGAUCGCUUCGAUAUCCGCAUGCUACUGAUCCUGCCCCUCAGCCCAACACCUGGAAUCCCUGCCCUGCCUAAUCAGCCCUACCCCAUCCUGCCUUUCUUCCUUCCUCUUCUGAGGCCAGGGAGAGGGAGGGAGGGCAGGCAGCUGAAAGCUGAGCGUCCUCCCCAAAUUGGGCUGAUUUGAUAUGAAAGCCCCACCACGGUCUUGUGGUGAUGAGGCAGGACCUGUACACACAGCAAGGCUUACUAUCCGUCUCCUGACAUCCGAAGAGCUCGUCGCAGGUGUGUCUCUUGCGGUCGCACUAGUGUGGAAUUCUCGGGUGUCAAGG
B6: ENSMUSG00000061578.198|Ksr2 (ssRNA)
RNA: GGGAGUUCUACAGUCCGACGAUCGCUUCGAUAUCCGCAUGCUAGGCACAGAGUGAAUGGGAAGGAGAGCCCUGAGGUCACUGGUCCACAUGCCCAAAGCCAUGCCCCCCAGUGAUCAGACCUGACACAAGAGGCAAAGCUGUCCCUAAGCAGAGAAUUAGCAGGGUUAGCCAGACAGCAAAAUCCAUGUAAACAUACAAAACCACCCCCCCUUUUUGAGUGGCCCUAUUGGAUGUACACACUAGGACCAAGCACGGGUCCAAAGCAGGAAGACUGAUUGACAGUAGUCACACUUCUAGAGAGACUCUUGCGGUCGCACUAGUGUGGAAUUCUCGGGUGUCAAGG
B7: ENSMUSG00000022095.7|Fam160b2|99:103 (ssRNA)
RNA: GGGAGUUCUACAGUCCGACGAUCGCUUCGAUAUCCGCAUGCUAGUCAAGUUUCCCCCACACGGUCCUUACCUGAACUUCUCUCCACCUCCAGAAGGGCAAGUCUGAGCCAGGAGCAUGACGGGUGGGGGAAGAUUCCUGCCACACAACUUCUGCCCACGGGCAGUCUCCUGCCUGGCCAUGCUGCCACUCUGUCCUCCAUGCCGGGGACUUCAGCUGCAGGACACCUCACCUGUUGACCCCACGAGCUGAGGUUUCAAGGAGGUGCUGGCUCCUAAGGCAGUGGUAUUCUUGGAGCCUUUUAGCUCUUGCGGUCGCACUAGUGUGGAAUUCUCGGGUGUCAAGG
B8: ENSMUSG00000004113.288|Cacna1b (ssRNA)
RNA: GGGAGUUCUACAGUCCGACGAUCGCUUCGAUAUCCGCAUGCUAAAAACCCAUGCUCAGGAAGGUGUUCAGUGUGCACAGAUAGCUGGGAGGCCACGAGAGAAAGGUUGCACACAGACAGGCAGGCACUCCUUGGUGUGGUCUCUCUGUUUUGAAACUUCUGAUGACUUCUUGGUGGCUUGUUGUCUUCUACCCCAUGUUUCUCACAGGAUCUGUGUGUGUGUGUGUGUGUGUGUGUGUGUGUGUGUGUGUGUGUGUUAGCAUGUGUGUAUUAGCGUGUGUGAGUGUGUGAGCAUGCACGAGUCCUCUUGCGGUCGCACUAGUGUGGAAUUCUCGGGUGUCAAGG
B9: ENSMUSG00000004113.285|Cacna1b (ssRNA)
RNA: GGGAGUUCUACAGUCCGACGAUCGCUUCGAUAUCCGCAUGCUAUGGCUGCUUUGCAAAGGGAAAACCCAUGCUCAGGAAGGUGUUCAGUGUGCACAGAUAGCUGGGAGGCCACGAGAGAAAGGUUGCACACAGACAGGCAGGCACUCCUUGGUGUGGUCUCUCUGUUUUGAAACUUCUGAUGACUUCUUGGUGGCUUGUUGUCUUCUACCCCAUGUUUCUCACAGGAUCUGUGUGUGUGUGUGUGUGUGUGUGUGUGUGUGUGUGUGUGUGUGUUAGCAUGUGUGUAUUAGCGUGUGUGAGUGCUCUUGCGGUCGCACUAGUGUGGAAUUCUCGGGUGUCAAGG
B10: ENSMUSG00000004113.286|Cacna1b (ssRNA)
RNA: GGGAGUUCUACAGUCCGACGAUCGCUUCGAUAUCCGCAUGCUACUUUGCAAAGGGAAAACCCAUGCUCAGGAAGGUGUUCAGUGUGCACAGAUAGCUGGGAGGCCACGAGAGAAAGGUUGCACACAGACAGGCAGGCACUCCUUGGUGUGGUCUCUCUGUUUUGAAACUUCUGAUGACUUCUUGGUGGCUUGUUGUCUUCUACCCCAUGUUUCUCACAGGAUCUGUGUGUGUGUGUGUGUGUGUGUGUGUGUGUGUGUGUGUGUGUGUUAGCAUGUGUGUAUUAGCGUGUGUGAGUGUGUGAGCUCUUGCGGUCGCACUAGUGUGGAAUUCUCGGGUGUCAAGG
B11: ENSMUSG00000004113.287|Cacna1b (ssRNA)
RNA: GGGAGUUCUACAGUCCGACGAUCGCUUCGAUAUCCGCAUGCUAAAAGGGAAAACCCAUGCUCAGGAAGGUGUUCAGUGUGCACAGAUAGCUGGGAGGCCACGAGAGAAAGGUUGCACACAGACAGGCAGGCACUCCUUGGUGUGGUCUCUCUGUUUUGAAACUUCUGAUGACUUCUUGGUGGCUUGUUGUCUUCUACCCCAUGUUUCUCACAGGAUCUGUGUGUGUGUGUGUGUGUGUGUGUGUGUGUGUGUGUGUGUGUGUUAGCAUGUGUGUAUUAGCGUGUGUGAGUGUGUGAGCAUGCACUCUUGCGGUCGCACUAGUGUGGAAUUCUCGGGUGUCAAGG
B12: ENSMUSG00000004113.284|Cacna1b (ssRNA)
RNA: GGGAGUUCUACAGUCCGACGAUCGCUUCGAUAUCCGCAUGCUAACCUCAUGGCUGCUUUGCAAAGGGAAAACCCAUGCUCAGGAAGGUGUUCAGUGUGCACAGAUAGCUGGGAGGCCACGAGAGAAAGGUUGCACACAGACAGGCAGGCACUCCUUGGUGUGGUCUCUCUGUUUUGAAACUUCUGAUGACUUCUUGGUGGCUUGUUGUCUUCUACCCCAUGUUUCUCACAGGAUCUGUGUGUGUGUGUGUGUGUGUGUGUGUGUGUGUGUGUGUGUGUGUUAGCAUGUGUGUAUUAGCGUGUGCUCUUGCGGUCGCACUAGUGUGGAAUUCUCGGGUGUCAAGG
B13: ENSMUSG00000004113.289|Cacna1b (ssRNA)
RNA: GGGAGUUCUACAGUCCGACGAUCGCUUCGAUAUCCGCAUGCUACAUGCUCAGGAAGGUGUUCAGUGUGCACAGAUAGCUGGGAGGCCACGAGAGAAAGGUUGCACACAGACAGGCAGGCACUCCUUGGUGUGGUCUCUCUGUUUUGAAACUUCUGAUGACUUCUUGGUGGCUUGUUGUCUUCUACCCCAUGUUUCUCACAGGAUCUGUGUGUGUGUGUGUGUGUGUGUGUGUGUGUGUGUGUGUGUGUGUUAGCAUGUGUGUAUUAGCGUGUGUGAGUGUGUGAGCAUGCACGAGUCAUAGGACUCUUGCGGUCGCACUAGUGUGGAAUUCUCGGGUGUCAAGG

target: TDP-43 (Homo sapiens, UniProt Q13148 1-414); assay: RNA Bind-n-Seq with designed 260-mer pool; 25 mM Tris-HCl, 150 mM KCl, 3 mM MgCl2, BSA (printed 500 mg/mL), 20 units/mL SUPERase IN; pH not stated; 500 nM RNA pool, 1 h, 4 C; TDP-43 5, 50, 500 nM; high values mean tight binding; conditions: protein: recombinant; tags: SBP (GST cleaved off with PreScission; pGEX-GST-SBP)
Outline: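 Binding (R) is the ratio of each oligo's mapped-read-normalized abundance in the bound fraction to its abundance in the input. To obtain it, SBP-tagged recombinant TDP-43 (5, 50 or 500 nM) on streptavidin beads was incubated with 500 nM of an in vitro-transcribed 260-nt 3′ UTR oligo pool for 1 h at 4 °C in 25 mM Tris-HCl, 150 mM KCl, 3 mM MgCl2, BSA and SUPERase IN. The RNA retained after washing was released with biotin, then reverse transcribed, amplified by PCR and sequenced.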

Chain of TDP-43 (Q13148 whole entry): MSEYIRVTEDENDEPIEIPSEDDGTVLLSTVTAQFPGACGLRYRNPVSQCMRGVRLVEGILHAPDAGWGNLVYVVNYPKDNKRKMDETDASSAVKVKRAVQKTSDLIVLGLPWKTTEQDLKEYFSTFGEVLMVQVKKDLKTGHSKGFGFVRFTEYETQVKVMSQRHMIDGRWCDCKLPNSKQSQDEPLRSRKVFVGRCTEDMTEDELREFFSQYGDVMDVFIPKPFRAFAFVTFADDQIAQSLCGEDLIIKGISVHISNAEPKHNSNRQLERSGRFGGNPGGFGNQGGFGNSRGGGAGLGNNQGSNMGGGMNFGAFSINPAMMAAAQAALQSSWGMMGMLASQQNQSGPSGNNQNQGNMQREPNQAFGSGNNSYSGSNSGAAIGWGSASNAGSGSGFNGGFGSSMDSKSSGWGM

Question: With B1 as the binder, how does the binding signal read?
Answer: 0.299 R (bound/input frequency ratio)

Question: How did the binding signal turn out when B2 was run?
Answer: 0.443 R (bound/input frequency ratio)

Question: With B3 as the binder, how does the binding signal read?
Answer: 1.12 R (bound/input frequency ratio)

Question: For B4, which binding signal is on record?
Answer: 0.479 R (bound/input frequency ratio)

Question: How did the binding signal turn out when B5 was run?
Answer: 0.827 R (bound/input frequency ratio)

Question: For B6, which binding signal is on record?
Answer: 1.41 R (bound/input frequency ratio)

Question: B7 was tested. Which binding signal did it give?
Answer: 0.238 R (bound/input frequency ratio)

Question: For B8, which binding signal is on record?
Answer: 7.06 R (bound/input frequency ratio)

Question: For B9, which binding signal is on record?
Answer: 7.91 R (bound/input frequency ratio)

Question: With B10 as the binder, how does the binding signal read?
Answer: 6.11 R (bound/input frequency ratio)

Question: With B11 as the binder, how does the binding signal read?
Answer: 5.32 R (bound/input frequency ratio)

Question: Which binding signal does the source give for B12 here?
Answer: 6.3 R (bound/input frequency ratio)

Question: Which binding signal does the source give for B13 here?
Answer: 5.06 R (bound/input frequency ratio)
